Assay results as given in PubChem BioAssay AID651725 (National Center for Advancing Translational Sciences (NCATS), 2012).
Screen size: about 360,000 compounds; about 2,000 (0.56%) were called active. Another 2% or so got no clear call; they are omitted. Rule as the data show it: active = activity change below about -65%; inconclusive = mostly about -30% to -63%; inactive = weaker than that. The sample as a whole holds a higher share of actives than the screen did.

target: Homeobox protein SIX1 (Homo sapiens) + Protein phosphatase EYA2 (Homo sapiens) (UniProt Q15475+O00167); assay: qHTS Assay for Inhibitors of the Six1/Eya2 Interaction; settings: AlphaScreen GST-Six1/His-Eya2 binding, biochemical; hits give low values
Sequence (O00167 whole entry, looked up): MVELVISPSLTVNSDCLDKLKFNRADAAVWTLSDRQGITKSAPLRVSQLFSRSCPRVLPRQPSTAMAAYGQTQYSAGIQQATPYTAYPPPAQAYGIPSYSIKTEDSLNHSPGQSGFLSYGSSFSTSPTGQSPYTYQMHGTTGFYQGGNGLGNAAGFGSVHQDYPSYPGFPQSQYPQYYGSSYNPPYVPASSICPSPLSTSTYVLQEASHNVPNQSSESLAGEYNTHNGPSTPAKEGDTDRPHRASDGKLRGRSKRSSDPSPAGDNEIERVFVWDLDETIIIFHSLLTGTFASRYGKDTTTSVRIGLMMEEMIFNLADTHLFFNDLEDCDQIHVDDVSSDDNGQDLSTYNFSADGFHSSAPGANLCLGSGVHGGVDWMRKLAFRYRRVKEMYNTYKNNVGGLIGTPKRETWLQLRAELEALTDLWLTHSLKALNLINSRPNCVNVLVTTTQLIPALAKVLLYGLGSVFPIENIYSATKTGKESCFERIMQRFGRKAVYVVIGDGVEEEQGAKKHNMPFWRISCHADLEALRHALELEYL
Sequence (Q15475 whole entry, looked up): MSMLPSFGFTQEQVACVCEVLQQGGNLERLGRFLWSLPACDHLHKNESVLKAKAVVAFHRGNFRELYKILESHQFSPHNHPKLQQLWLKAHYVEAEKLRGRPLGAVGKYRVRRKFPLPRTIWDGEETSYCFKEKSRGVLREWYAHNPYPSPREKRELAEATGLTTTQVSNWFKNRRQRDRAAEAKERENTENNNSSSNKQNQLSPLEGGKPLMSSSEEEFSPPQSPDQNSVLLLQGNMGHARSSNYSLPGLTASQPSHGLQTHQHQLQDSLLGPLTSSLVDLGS
Source text: Its expression is low or undetectable in normal adult breast tissue but the gene is over-expressed in 50% of primary breast tumors and 90% of metastatic lesions. […] Similar to Six1, Eya2 is also not expressed in most normal adult tissues, but is reexpressed in cancers. The Six1-Eya interaction is essential for proliferation during embryonic development, and both Six1 and Eya2 have been independently implicated in the same types of cancer. Because Six1 and Eya2 are embryonic genes with little expression in adult tissues, inhibitors of their expression/activity are likely to have limited side effects. Our goal is to identify inhibitors of the Six1/Eya interaction for potential cancer therapy. To this end, we have developed a homogenous AlphaScreen assay targeting the Six1/Eya interaction. We performed a large scale HTS of the Molecular Libraries Small Molecule Repository (MLSMR) to identify inhibitors of the Six1/Eya interaction as potential anti-cancer therapeutics. Compounds identified can also be used as chemical probes to better understand the biological functions of Six1 and Eya. NIH Chemical Genomics Center [NCGC] NIH Molecular Libraries Probe Centers Network [MLPCN] MLPCN Grant: DA033147 Assay Submitter (PI): Rui Zhao, University of Colorado Denver
The first step of the 5 uL AlphaScreen assay is to dispense assay buffer (50 mM Tris, pH 8.0, 300 mM NaCl, 0.05% BSA, 0.02% Tween 20, 1 mM TCEP) into a Greiner 1536 white solid bottom microtiter plate (789175-F). Five microliters is added to Column 1, 4 uL is added to Column 2 and 3 uL is added to Columns 3 through 48. A 5X protein solution (250 nM GST-Six1 protein + 500 nM His-tagged Eya2 protein) is mixed and 1 uL is dispensed to Columns 3-48. Using a 1536 pintool, 23 nL of compound is transferred to the assay plate. A solution of 5X AlphaScreen beads is mixed (50 ug/mL Glutathione linked donor beads + Nickel chelated acceptor beads) and 1 uL is dispensed to Columns 2-48. The assay plate is incubated for one hour, with a lid, at 37 deg C in the dark. The plate is read using a Perkin Elmer Envision using an AlphaScreen protocol.
% is scaled to controls: 0 for no effect and ±100 for the full control effect.

Compound | activity change
O=C1COc2ccc(S(=O)(=O)NCCc3ccc(Cl)cc3)cc2N1 | 6.96% (inactive)
O=C(CN1C(=O)C2C3C=CC(C3)C2C1=O)Nc1nc(-c2ccccn2)cs1 (stereo not drawn) | -80.4% (active)
COC(=O)[C@]12CCCCC=C1N(Cc1ccc3c(c1)OCO3)C(=O)[C@H](CC(=O)NCc1cccs1)C2 | -7.98% (inactive)
COc1ccc(C(O)C(O)(C(=O)OC(C)C)c2ccc(C)cc2)cc1 (stereo not drawn) | 10.6% (inactive)
O=c1[nH]c2ccccc2n2c(-c3ccccc3)nnc12 | -65.3% (active)
C=CCOCCN(C)C1=NS(=O)(=O)c2ccccc21 | -3.42% (inactive)
Cc1cc(OCc2ccc(C(=O)Nc3ccc(C(=O)O)cc3)o2)ccc1Cl | -9.21% (inactive)
CCNC(=S)N1CCN(c2ncccn2)CC1 | 1.47% (inactive)
O=C(CSc1nnc(-c2ccncc2)o1)Nc1cccc(Cl)c1 | -1.81% (inactive)
Nc1nonc1-n1nnc(C(=O)N/N=C/c2ccccc2O)c1CN1CCCC1 | -91.1% (active)
CCOc1cc(N2CCOCC2)c(OCC)cc1NC(=O)COC(=O)[C@H](Cc1c[nH]c2ccccc12)NC(C)=O | 0.0588% (inactive)
Cc1cc(Br)cn2c(Cc3ccccc3C(F)(F)F)c(C3CCCCC3)nc12 | 11.6% (inactive)
Cn1c(SCC(=O)c2ccc(F)cc2)nnc1-c1ccccn1 | 3.69% (inactive)
CCC(C)CN1C(=O)CSCC1(C)C(=O)NCc1ccccc1 (stereo not drawn) | 7.26% (inactive)
CCOC(=O)N1CCN(C(=O)C[C@@H]2C[C@@]3(C(=O)OC)CC(C)(C)CC=C3N(Cc3ccco3)C2=O)CC1 | -1.81% (inactive)
CCOc1ccc(-n2c(O)c(/C=N/Nc3nnc(C)c(=O)[nH]3)c3ccccc3c2=O)cc1 | -93.7% (active)
Cc1nc(N)sc1N=Nc1c(C)n(C)n(-c2ccccc2)c1=O | -66.7% (active)
CO[C@@H]1CN(C)C(=O)c2cc(NC(=O)Nc3cc(F)ccc3F)ccc2OC[C@H](C)N(C(=O)c2ccccn2)C[C@@H]1C | -5.82% (inactive)
Cc1cccc(NC(=O)c2cc(N3C(=O)CCC3=O)ccc2Cl)n1 | 3.08% (inactive)
CCOc1cc(/C=N/NC(=O)c2cccc(S(=O)(=O)N3CCOCC3)c2)ccc1OCC(=O)N(C)C | -8.33% (inactive)
O=C(Oc1ccc(F)cc1)N1CCOCC1 | -1.89% (inactive)
COC(=O)c1ccc2nc(-c3ccccc3)c(Cc3ccc(OC)cc3C)n2c1 | 0.0747% (inactive)
COC(=O)[C@]12CCCCC=C1N(Cc1ccc3c(c1)OCO3)C(=O)[C@H](CC(=O)N1CCOCC1)C2 | 7.68% (inactive)
